Assay results published in PMC7862700, “An all-to-all approach to the identification of sequence-specific readers for epigenetic DNA modifications on cytosine”.

Experiments:
Assay in all cases: DAPPL (digital affinity profiling via proximity ligation, sequencing); 10 mM Tris-HCl pH 7.5, 50 mM NaCl, 1 mM DTT, 4% glycerol, room temperature, 30 min; GST-TFs on glutathione beads, 16-mer random dsDNA library, 0.1% formaldehyde crosslink after washing; high values mean tight binding
Details in all cases: protein: recombinant; tags: N-terminal GST; dsDNA, one strand shown
ELK1 = molecular target: T1, ELK1 (Homo sapiens, UniProt P19419 1-428)
T1 sequence: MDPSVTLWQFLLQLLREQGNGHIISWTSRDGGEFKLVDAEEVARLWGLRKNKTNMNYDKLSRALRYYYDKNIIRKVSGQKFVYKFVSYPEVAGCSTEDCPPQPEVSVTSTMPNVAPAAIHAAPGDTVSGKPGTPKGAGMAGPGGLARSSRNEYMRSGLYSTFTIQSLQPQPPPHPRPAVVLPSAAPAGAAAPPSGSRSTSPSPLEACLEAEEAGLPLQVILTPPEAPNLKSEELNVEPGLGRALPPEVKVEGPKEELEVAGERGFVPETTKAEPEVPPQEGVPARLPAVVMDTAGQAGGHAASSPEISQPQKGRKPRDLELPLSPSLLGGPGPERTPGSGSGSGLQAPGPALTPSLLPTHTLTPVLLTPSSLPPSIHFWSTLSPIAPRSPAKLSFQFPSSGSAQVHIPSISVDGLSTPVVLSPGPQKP
Summary of the method: (§1)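 Binding signal is each hexamer's read frequency for a factor divided by its frequency in the tag-only sample. The factors were GST-fused human transcription factors from yeast, captured on glutathione beads, DNA-barcoded and pooled with that sample. Pools were incubated with 200 nmole of a random double-stranded 16-mer DNA library in Tris/NaCl/DTT/glycerol buffer at room temperature for 30 min, then washed, crosslinked with 0.1% formaldehyde, proximity-ligated with BsaI/T4 ligase (1 h, 37 °C), PCR-amplified and sequenced on an Illumina NextSeq500.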

ERG = molecular target: T2, ERG (Homo sapiens, UniProt P11308 1-479)
T2 sequence: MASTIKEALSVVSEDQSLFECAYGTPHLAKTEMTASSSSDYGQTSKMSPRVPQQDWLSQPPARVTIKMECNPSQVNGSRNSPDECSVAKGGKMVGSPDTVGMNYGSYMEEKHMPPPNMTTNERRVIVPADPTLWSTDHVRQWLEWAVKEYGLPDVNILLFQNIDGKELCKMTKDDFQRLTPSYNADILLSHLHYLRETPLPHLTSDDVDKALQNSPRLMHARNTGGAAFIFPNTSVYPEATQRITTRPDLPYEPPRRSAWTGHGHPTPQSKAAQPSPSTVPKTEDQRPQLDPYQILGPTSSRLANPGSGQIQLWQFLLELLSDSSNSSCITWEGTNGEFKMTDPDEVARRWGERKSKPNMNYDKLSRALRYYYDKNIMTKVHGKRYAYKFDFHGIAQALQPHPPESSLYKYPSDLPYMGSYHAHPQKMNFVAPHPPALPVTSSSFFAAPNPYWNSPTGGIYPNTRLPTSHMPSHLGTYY
Summary of the method: as §1

EHF = molecular target: T3, EHF (Homo sapiens, UniProt Q9NZC4 1-300)
T3 sequence: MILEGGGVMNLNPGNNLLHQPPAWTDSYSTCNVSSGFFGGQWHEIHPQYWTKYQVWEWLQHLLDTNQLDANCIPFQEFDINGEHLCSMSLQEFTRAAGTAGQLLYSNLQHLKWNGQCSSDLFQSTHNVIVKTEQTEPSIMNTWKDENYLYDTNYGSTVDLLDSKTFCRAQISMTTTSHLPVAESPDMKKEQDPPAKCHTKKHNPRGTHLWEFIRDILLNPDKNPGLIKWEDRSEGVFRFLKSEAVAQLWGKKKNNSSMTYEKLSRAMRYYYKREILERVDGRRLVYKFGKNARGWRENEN
Summary of the method: as §1

SPI1 = SPI1 (Homo sapiens, UniProt P17947 1-270)
Summary of the method: as §1

SPIB = SPIB (Homo sapiens, UniProt Q01892 1-262)
Summary of the method: as §1

FEV = molecular target: T4, FEV (Homo sapiens, UniProt Q99581 1-238)
T4 sequence: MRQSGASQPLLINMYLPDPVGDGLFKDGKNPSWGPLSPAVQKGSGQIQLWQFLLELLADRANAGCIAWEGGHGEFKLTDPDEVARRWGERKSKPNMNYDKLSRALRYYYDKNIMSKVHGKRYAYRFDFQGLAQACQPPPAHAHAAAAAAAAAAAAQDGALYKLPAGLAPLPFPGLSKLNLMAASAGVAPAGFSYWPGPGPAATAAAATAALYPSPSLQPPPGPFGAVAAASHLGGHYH
Summary of the method: as §1

ETV5 = ETV5 (Homo sapiens, UniProt P41161 1-510)
Summary of the method: as §1

ELF4 = ELF4 (Homo sapiens, UniProt Q99607 1-663)
Summary of the method: as §1

ELK4 = molecular target: T5, ELK4 (Homo sapiens, UniProt P28324-2 1-405)
T5 sequence: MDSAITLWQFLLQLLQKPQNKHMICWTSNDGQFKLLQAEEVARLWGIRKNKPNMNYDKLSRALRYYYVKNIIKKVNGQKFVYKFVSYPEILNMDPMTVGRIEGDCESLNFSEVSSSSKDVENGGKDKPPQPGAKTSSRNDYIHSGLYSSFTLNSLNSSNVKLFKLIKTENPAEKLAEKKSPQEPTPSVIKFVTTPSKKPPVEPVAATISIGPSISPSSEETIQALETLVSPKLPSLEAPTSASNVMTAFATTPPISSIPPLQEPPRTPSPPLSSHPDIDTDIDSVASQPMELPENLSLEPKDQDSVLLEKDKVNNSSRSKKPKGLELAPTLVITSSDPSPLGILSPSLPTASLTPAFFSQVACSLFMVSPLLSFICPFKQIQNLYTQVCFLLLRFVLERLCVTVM
Summary of the method: as §1

ELF3 = molecular target: T6, ELF3 (Homo sapiens, UniProt P78545 1-371)
T6 sequence: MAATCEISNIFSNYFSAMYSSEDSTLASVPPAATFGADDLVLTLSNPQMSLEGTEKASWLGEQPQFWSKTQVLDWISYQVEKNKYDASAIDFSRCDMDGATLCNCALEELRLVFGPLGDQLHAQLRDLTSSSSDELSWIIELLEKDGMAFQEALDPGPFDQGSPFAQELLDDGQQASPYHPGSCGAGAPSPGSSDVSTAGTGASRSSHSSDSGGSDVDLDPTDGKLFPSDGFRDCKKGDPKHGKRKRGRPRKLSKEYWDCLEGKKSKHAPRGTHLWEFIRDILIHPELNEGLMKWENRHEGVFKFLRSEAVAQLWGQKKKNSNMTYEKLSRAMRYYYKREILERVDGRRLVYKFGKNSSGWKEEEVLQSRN
Summary of the method: as §1

ERF = molecular target: T7, ERF (Homo sapiens, UniProt P50548 1-548)
T7 sequence: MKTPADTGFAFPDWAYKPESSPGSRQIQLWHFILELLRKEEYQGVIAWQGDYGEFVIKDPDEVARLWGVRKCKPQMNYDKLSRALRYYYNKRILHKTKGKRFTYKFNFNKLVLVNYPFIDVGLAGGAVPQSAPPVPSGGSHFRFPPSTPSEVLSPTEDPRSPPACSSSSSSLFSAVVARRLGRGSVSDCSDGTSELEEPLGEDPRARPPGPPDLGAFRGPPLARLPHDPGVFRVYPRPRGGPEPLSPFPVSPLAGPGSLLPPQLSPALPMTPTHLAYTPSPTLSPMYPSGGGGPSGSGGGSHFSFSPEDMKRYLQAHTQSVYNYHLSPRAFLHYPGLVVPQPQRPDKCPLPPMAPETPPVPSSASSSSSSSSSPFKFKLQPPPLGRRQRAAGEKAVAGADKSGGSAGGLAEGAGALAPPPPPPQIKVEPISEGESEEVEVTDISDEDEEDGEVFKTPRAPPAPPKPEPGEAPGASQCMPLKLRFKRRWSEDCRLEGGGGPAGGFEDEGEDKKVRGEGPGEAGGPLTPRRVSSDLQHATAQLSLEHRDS
Summary of the method: as §1

ETV3L = molecular target: T8, ETV3L (Homo sapiens, UniProt Q6ZN32 1-361)
T8 sequence: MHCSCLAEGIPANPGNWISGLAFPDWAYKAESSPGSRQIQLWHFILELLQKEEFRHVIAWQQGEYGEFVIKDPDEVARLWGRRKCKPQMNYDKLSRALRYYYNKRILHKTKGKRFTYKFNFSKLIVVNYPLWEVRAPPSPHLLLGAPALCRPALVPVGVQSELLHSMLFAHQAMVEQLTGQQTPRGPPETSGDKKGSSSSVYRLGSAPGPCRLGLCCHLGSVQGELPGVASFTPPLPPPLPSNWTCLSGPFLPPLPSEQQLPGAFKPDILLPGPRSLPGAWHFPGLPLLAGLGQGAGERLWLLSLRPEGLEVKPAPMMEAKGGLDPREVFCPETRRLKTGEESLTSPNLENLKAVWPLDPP
Summary of the method: as §1

ETS2 = molecular target: T9, ETS2 (Homo sapiens, UniProt P15036 1-469)
T9 sequence: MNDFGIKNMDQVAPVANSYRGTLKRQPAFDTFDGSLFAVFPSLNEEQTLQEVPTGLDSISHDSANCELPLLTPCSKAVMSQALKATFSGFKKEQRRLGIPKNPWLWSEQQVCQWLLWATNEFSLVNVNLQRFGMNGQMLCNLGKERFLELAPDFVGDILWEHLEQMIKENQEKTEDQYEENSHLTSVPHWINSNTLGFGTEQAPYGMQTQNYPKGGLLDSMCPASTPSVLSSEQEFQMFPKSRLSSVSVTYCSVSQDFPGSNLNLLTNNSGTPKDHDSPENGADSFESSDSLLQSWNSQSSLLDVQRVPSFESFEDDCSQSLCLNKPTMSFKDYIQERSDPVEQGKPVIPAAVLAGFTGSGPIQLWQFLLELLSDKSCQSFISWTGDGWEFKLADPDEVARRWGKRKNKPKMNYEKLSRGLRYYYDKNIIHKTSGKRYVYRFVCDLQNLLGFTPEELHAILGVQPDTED
Summary of the method: as §1

SPDEF = molecular target: T10, SPDEF (Homo sapiens, UniProt O95238 1-335)
T10 sequence: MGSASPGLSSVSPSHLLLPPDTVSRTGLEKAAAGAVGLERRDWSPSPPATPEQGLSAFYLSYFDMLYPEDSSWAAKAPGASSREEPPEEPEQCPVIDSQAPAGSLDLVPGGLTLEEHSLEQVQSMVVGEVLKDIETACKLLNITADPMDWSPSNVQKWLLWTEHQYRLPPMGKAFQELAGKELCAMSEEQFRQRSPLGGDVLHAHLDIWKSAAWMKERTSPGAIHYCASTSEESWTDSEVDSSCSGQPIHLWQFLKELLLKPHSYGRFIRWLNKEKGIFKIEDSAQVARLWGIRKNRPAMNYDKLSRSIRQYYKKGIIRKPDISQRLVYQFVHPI
Summary of the method: as §1

ETV7 = molecular target: T11, ETV7 (Homo sapiens, UniProt Q9Y603 1-341)
T11 sequence: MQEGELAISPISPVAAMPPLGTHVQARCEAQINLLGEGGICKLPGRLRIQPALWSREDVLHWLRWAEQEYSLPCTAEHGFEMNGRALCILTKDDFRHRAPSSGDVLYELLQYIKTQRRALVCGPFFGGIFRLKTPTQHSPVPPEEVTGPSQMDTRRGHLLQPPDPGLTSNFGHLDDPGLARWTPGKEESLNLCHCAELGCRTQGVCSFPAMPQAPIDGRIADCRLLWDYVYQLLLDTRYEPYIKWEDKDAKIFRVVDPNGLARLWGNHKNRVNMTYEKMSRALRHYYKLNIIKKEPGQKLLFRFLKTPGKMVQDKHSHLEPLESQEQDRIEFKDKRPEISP
Summary of the method: as §1

ETV3 = molecular target: T12, ETV3 (Homo sapiens, UniProt P41162-2 1-143)
T12 sequence: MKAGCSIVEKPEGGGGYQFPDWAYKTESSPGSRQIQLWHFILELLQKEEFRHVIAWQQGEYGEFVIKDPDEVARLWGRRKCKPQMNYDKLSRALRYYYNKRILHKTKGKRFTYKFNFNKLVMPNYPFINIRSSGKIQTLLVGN
Summary of the method: as §1

ETV6 = ETV6 (Homo sapiens, UniProt P41212 1-452)
Summary of the method: as §1

ETV5, sequence (P41161 whole entry): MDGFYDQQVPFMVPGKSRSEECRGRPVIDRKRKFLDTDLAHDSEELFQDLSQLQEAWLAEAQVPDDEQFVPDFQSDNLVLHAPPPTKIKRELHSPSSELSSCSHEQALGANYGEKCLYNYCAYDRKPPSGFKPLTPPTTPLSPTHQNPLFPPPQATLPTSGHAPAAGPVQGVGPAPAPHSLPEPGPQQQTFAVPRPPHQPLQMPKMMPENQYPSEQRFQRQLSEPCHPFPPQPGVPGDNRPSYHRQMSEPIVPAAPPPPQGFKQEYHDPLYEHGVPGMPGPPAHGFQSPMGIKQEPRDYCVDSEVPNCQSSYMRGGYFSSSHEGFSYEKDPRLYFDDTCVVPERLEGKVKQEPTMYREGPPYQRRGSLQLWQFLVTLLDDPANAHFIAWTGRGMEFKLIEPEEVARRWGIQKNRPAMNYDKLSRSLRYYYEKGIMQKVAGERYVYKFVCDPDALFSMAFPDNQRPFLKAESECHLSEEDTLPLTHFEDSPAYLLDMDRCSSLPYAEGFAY
ELF4, sequence (Q99607 whole entry): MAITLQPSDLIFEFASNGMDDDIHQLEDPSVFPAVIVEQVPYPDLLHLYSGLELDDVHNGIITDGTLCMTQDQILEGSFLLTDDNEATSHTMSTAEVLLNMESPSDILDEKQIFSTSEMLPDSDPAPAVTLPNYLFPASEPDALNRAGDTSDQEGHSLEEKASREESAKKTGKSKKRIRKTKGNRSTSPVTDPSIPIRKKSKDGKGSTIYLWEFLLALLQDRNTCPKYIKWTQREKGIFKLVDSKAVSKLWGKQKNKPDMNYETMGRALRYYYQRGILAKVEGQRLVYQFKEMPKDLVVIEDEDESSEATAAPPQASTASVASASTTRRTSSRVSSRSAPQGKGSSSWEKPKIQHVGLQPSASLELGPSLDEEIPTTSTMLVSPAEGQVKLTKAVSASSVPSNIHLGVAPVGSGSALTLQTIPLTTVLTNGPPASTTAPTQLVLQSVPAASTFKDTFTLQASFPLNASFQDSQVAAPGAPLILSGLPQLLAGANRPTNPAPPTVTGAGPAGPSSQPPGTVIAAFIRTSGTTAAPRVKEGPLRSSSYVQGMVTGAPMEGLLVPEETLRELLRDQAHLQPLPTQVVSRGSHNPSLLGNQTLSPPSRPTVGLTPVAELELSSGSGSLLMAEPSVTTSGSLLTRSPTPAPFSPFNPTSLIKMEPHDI
SPIB, sequence (Q01892 whole entry): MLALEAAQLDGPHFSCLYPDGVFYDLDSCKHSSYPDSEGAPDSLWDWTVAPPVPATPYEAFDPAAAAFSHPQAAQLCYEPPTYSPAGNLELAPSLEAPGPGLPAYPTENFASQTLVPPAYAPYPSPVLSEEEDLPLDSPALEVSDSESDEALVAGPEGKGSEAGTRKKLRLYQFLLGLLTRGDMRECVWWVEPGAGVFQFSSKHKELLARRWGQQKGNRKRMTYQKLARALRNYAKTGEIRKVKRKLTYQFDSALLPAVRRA
ETV6, sequence (P41212 whole entry): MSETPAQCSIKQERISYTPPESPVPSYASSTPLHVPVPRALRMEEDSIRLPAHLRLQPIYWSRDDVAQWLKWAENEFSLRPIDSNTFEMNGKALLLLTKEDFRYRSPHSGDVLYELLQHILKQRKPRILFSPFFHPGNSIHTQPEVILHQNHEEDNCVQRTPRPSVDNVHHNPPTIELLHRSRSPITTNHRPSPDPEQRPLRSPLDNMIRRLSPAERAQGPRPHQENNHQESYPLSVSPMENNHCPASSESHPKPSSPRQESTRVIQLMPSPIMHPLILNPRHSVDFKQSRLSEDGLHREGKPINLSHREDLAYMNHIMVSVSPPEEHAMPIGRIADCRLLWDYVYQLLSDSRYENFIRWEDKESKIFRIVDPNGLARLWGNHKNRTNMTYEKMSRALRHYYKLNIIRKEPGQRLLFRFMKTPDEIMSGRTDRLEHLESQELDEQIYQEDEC

Row | Sequence | binding signal (ELK1) | binding signal (ERG) | binding signal (EHF) | binding signal (SPI1) | binding signal (SPIB) | binding signal (FEV) | binding signal (ETV5) | binding signal (ELF4) | binding signal (ELK4) | binding signal (ELF3) | binding signal (ERF) | binding signal (ETV3L) | binding signal (ETS2) | binding signal (SPDEF) | binding signal (ETV7) | binding signal (ETV3) | binding signal (ETV6)
1 | GCCCCG | 1.07 fold enrichment (6-mer frequency, TF over GST control) | 1.06 fold enrichment (6-mer frequency, TF over GST control) | 1.01 fold enrichment (6-mer frequency, TF over GST control) | 1.08 fold enrichment (6-mer frequency, TF over GST control) | 1.16 fold enrichment (6-mer frequency, TF over GST control) | 1.12 fold enrichment (6-mer frequency, TF over GST control) | 1.02 fold enrichment (6-mer frequency, TF over GST control) | 1.09 fold enrichment (6-mer frequency, TF over GST control) | 1.13 fold enrichment (6-mer frequency, TF over GST control) | 1.08 fold enrichment (6-mer frequency, TF over GST control) | 1 fold enrichment (6-mer frequency, TF over GST control) | 1.03 fold enrichment (6-mer frequency, TF over GST control) | 1.02 fold enrichment (6-mer frequency, TF over GST control) | 1.01 fold enrichment (6-mer frequency, TF over GST control) | 1.06 fold enrichment (6-mer frequency, TF over GST control) | 1.15 fold enrichment (6-mer frequency, TF over GST control) | 1.09 fold enrichment (6-mer frequency, TF over GST control)
2 | GCGAAA | – | – | – | 1.02 fold enrichment (6-mer frequency, TF over GST control) | – | – | 1.01 fold enrichment (6-mer frequency, TF over GST control) | – | – | – | – | – | – | – | 1.04 fold enrichment (6-mer frequency, TF over GST control) | – | –
